Source: PubChem BioAssay (Tox21)
Results filed as inconclusive are left out. Activity calls are given as the source filed them. Unless noted, calls come from the whole dose curve; as a rule, active = well fitted curve in the direction sought with a large enough effect in the repeat runs; inconclusive = weak or mixed curves; inactive = no such curve, though single readings can be large; an effect the other way counts as inactive or inconclusive.

Assays:
[1] = qHTS assay to identify small molecule antagonists of the estrogen receptor beta (ER-beta) signaling pathway - cell viability counter screen (AID 1259382);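 note: HEK293T cells carrying ER-beta-UAS-bla reporter stimulated with estradiol; series mostly up to about 92 µM; nearly all actives have a fitted effect of over 55% in size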
Summary of the method: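 ER-beta-UAS-bla HEK293T cells in 2% charcoal-stripped FBS medium, treated with compound plus 1 nM 17-beta-estradiol for 16 h at 37C. Viability read by CellTiter-Glo luminescence after 30 min at room temperature in the same wells.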

[2] = target: Estrogen receptor (Homo sapiens) (UniProt P03372); experiment: qHTS assay to identify small molecule agonists of the estrogen receptor alpha (ER-alpha) signaling pathway in the presence of an antagonist (AID 1259383; calls by dose curve; note: top concentration of the series differs between compounds; nearly all actives have a fitted effect of over 15% in size)
Summary of the method: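 VM7Luc4E2 cells express endogenous full-length ER-alpha with an ERE-luciferase reporter and were hormone-deprived for 5 days. Compounds at 15 concentrations were added with 10.0nM ICI-182,780 for 22hr at 37C. Luminescence was read with ONE-Glo.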

[3] = qHTS assay to identify small molecule agonists or antagonists of the thyroid stimulating hormone receptor (TSHR) signaling pathway - wild type cell line counter screen (AID 1259384; calls by dose curve)
Summary of the method: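 Wild-type Hek293 cells, 800/well, 18 h at 37C, then compound with Ro20-1724 for 30 min RT. cAMP by HTRF (cAMP-d2/anti-cAMP cryptate), 1 h RT, fluorescence read. 15 concentrations, triplicates.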

[4] = target: Thyrotropin receptor (Homo sapiens) (UniProt P16473); experiment: qHTS assay to identify small molecule antagonists of the thyroid stimulating hormone receptor (TSHR) signaling pathway (AID 1259385; calls by dose curve; note: nearly all actives have a fitted effect of over 20% in size)
Summary of the method: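 TSHR-HEK293 cells (800/well) plated 18 h, then compounds with Ro20-1724 and TSH at 1.5 ng/mL final, 30 min at room temperature. cAMP quantified by HTRF (cAMP-d2/anti-cAMP-cryptate, 1 h); 15 concentrations in triplicate.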

[5] = qHTS assay to identify small molecule agonists of the estrogen receptor alpha (ER-alpha) signaling pathway in the presence of an antagonist - cell viability counter screen (AID 1259386);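 note: series mostly up to about 92 µM; cells exposed to compounds for 22 h at 37 °C before the viability read; nearly all actives have a fitted effect of over 30% in size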
Summary of the method: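 Cell viability in VM7Luc4E2 cells (endogenous full-length ER-alpha) measured by CellTiter-Fluor fluorescence in the same wells as the luciferase screen. Cells pre-cultured 5 days in charcoal-stripped serum, then treated 22 h with compounds at 15 concentrations plus 10.0nM ICI-182,780.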

[6] = target: Progesterone receptor (Homo sapiens) (UniProt P06401); experiment: qHTS assay to identify small molecule agonists of the progesterone receptor (PR) signaling pathway (AID 1346784; calls by dose curve; note: nearly all actives have a fitted effect of over 30% in size)
Summary of the method: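 PR-UAS-bla HEK 293T cells (beta-lactamase reporter under UAS) in 2% charcoal-stripped FBS, dosed with 23 nL compound after 6 hr, incubated 16hr at 37C. LiveBLAzer B/G FRET substrate added, fluorescence read after 2 hours.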

[7] = target: Progesterone receptor (Homo sapiens) (UniProt P06401); experiment: qHTS assay to identify small molecule antagonists of the progesterone receptor (PR) signaling pathway (AID 1346795; active = well fitted inhibition curve with a large enough effect in the signal ratio in the repeat runs, not every such curve was filed as active; the % refers to the signal ratio)
Summary of the method: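 PR-UAS-bla HEK293T cells with beta-lactamase reporter under UAS control, in 2% charcoal-stripped FBS, treated with compounds plus 1 nM promegestone (R5020, final) for 16 hr at 37C. Read-out: FRET beta-lactamase substrate fluorescence after 2 hr at room temperature.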

[8] = qHTS assay to identify small molecule agonists of the progesterone receptor (PR) signaling pathway - cell viability counter screen (AID 1346799; calls by dose curve; note: nearly all actives have a fitted effect of over 45% in size)
Summary of the method: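 Counter screen in the PR-UAS-bla HEK293T wells (2% charcoal-stripped FBS, 16 h compound exposure at 37 C) after the bla read. CellTiter-Glo added, 30 min at room temperature, luminescence read as cell viability.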

[9] = qHTS assay to identify small molecule antagonists of the TGF-beta/Smad signaling pathway - cell viability counter screen (AID 1346824); note: nearly all actives have a fitted effect of over 50% in size
Summary of the method: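 SBE-bla HEK 293T cells, incubated overnight, then compound plus 0.25 ng/mL TGF-beta1 (stock added) for 5 hr at 37 C. Viability was read in the same wells by CellTiter-Glo luminescence after 30 min at room temperature.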

[10] = qHTS assay to identify small molecule agonists of the TGF-beta/Smad signaling pathway - cell viability counter screen (AID 1346829); note: top concentration of the series differs between compounds; nearly all actives have a fitted effect of over 45% in size
Summary of the method: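 Cytotoxicity counter screen: CellTiter-Glo luminescence (30 min, room temperature) measured in the SBE-bla HEK 293T reporter wells after 5 hr compound treatment at 37 C and the 2 hr substrate step.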

[11] = qHTS assay to identify small molecule agonists of the TGF-beta/Smad signaling pathway (AID 1346859; active = well fitted activation curve with a large enough effect in the signal ratio in the repeat runs, not every such curve was filed as active; the % refers to the signal ratio; note: series mostly up to about 77 µM)
Summary of the method: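 SBE-bla HEK293T cells plated overnight, then compound exposure for 5 h at 37 C. Beta-lactamase reporter read with LiveBLAzer B/G FRET substrate after 2 h at room temperature, fluorescence at 405 nm excitation, 460/530 nm emission.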

[12] = target: Thyrotropin-releasing hormone receptor (Homo sapiens) (UniProt P34981); experiment: qHTS assay to identify small molecule antagonists of the thyrotropin-releasing hormone receptor (TRHR) signaling pathway (AID 1346877; active = well fitted inhibition curve with a large enough effect in the repeat runs, not every such curve was filed as active; note: series mostly up to about 51 µM)
Summary of the method: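 TRHR-expressing HEK293 cells loaded with calcium dye for 2 h at 37 C; compounds pre-incubated 5 min at room temperature before TRH challenge at 1 nM final. Intracellular calcium fluorescence read kinetically for 3 min; 15 concentrations in triplicate.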

[13] = target: Thyrotropin-releasing hormone receptor (Homo sapiens) (UniProt P34981); experiment: qHTS assay to identify small molecule agonists of the thyrotropin-releasing hormone receptor (TRHR) signaling pathway (AID 1346891; calls by dose curve; note: series mostly up to about 58 µM)
Summary of the method: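 HEK293 cells expressing TRHR plated 18 h at 37 C/5% CO2, calcium dye-loaded 2 h at 37 C, then compound added (agonist mode); kinetic calcium fluorescence read 3 min at 1 s intervals; 15 concentrations in triplicate.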

[14] = Human pregnane X receptor (PXR) small molecule agonists, qHTS cell viability counter screen (AID 1346977); note: nearly all actives have a fitted effect of over 50% in size
Summary of the method: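 PXR-Luc HepG2 cells (2,000/well, 5% charcoal-stripped FBS) preincubated 5 hr, then exposed to compounds 24 hr at 37 C. Viability read in the same wells by CellTiter-Fluor fluorescence, reagent added at 23 hr, 1 hr incubation.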

[15] = Caspase-3/7 induction in HepG2 cells by small molecules, qHTS assay (AID 1346978); note: nearly all actives have a fitted effect of over 15% in size
Summary of the method: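 Wild-type HepG2 cells, 2,000/well, settled 5 hr at 37 C and 5% CO2, then compound-treated for 17 hr; caspase-3/7 activity read by luminescent Caspase-Glo 3/7 after 30 min at room temperature.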

[16] = Caspase-3/7 induction in CHO-K1 cells by small molecules, qHTS cell viability counter screen (AID 1346979); note: nearly all actives have a fitted effect of over 35% in size; note: potency is the fitted concentration of half-maximal effect
Summary of the method: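 Wild-type CHO-K1 cells (1,500/well) treated with compound after 5 h plating; after 16 h at 37C, viability read as CellTiter-Fluor fluorescence following 1 h reagent incubation, in the same wells as the caspase read.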

[17] = Caspase-3/7 induction in CHO-K1 cells by small molecules, qHTS assay (AID 1346980); note: nearly all actives have a fitted effect of over 15% in size
Summary of the method: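 Wild-type CHO-K1 cells exposed to compounds for 17hr at 37 C, 5% CO2. Caspase-3/7 activity then measured by Caspase-Glo 3/7 luminescence after 30min at room temperature.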

[18] = Caspase-3/7 induction in HepG2 cells by small molecules, qHTS cell viability counter screen (AID 1346981); note: series mostly up to about 92 µM; nearly all actives have a fitted effect of over 30% in size
Summary of the method: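 Wild-type HepG2 cells, 2,000/well, settled 5 hr at 37 C, 5% CO2 before compound addition. Viability read by CellTiter-Fluor fluorescence, reagent added after 16 hr compound exposure, then 1 hr at 37C, in the same wells as the caspase read.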

[19] = target: Nuclear receptor subfamily 1 group I member 2 (Homo sapiens) (UniProt O75469); experiment: Human pregnane X receptor (PXR) small molecule agonists, qHTS assay (AID 1346982); note: nearly all actives have a fitted effect of over 35% in size; note: potency is the fitted concentration of half-maximal effect
Summary of the method: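 PXR-Luc HepG2 reporter cells (CYP3A4-driven luciferase) in 5% charcoal-stripped FBS medium, plated 5 h before compound addition, then treated 24 h at 37C. Luciferase read by ONE-Glo luminescence after 30 min at room temperature.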

[20] = qHTS assay to identify small molecule antagonists of the progesterone receptor (PR) signaling pathway - cell viability counter screen (AID 1346798); note: series mostly up to about 92 µM; nearly all actives have a fitted effect of over 50% in size
Summary of the method: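 PR-UAS-bla HEK293T cells, 3,000/well in 2% charcoal-stripped FBS medium, dosed with compounds plus R5020 agonist and incubated 16 h at 37C. Viability then measured in the same wells by CellTiter-Glo luminescence after 30 min at RT.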
% is set by controls: 0 for no effect and ±100 for the full control effect.

Sequence of Progesterone receptor (Homo sapiens) (P06401 whole entry, looked up): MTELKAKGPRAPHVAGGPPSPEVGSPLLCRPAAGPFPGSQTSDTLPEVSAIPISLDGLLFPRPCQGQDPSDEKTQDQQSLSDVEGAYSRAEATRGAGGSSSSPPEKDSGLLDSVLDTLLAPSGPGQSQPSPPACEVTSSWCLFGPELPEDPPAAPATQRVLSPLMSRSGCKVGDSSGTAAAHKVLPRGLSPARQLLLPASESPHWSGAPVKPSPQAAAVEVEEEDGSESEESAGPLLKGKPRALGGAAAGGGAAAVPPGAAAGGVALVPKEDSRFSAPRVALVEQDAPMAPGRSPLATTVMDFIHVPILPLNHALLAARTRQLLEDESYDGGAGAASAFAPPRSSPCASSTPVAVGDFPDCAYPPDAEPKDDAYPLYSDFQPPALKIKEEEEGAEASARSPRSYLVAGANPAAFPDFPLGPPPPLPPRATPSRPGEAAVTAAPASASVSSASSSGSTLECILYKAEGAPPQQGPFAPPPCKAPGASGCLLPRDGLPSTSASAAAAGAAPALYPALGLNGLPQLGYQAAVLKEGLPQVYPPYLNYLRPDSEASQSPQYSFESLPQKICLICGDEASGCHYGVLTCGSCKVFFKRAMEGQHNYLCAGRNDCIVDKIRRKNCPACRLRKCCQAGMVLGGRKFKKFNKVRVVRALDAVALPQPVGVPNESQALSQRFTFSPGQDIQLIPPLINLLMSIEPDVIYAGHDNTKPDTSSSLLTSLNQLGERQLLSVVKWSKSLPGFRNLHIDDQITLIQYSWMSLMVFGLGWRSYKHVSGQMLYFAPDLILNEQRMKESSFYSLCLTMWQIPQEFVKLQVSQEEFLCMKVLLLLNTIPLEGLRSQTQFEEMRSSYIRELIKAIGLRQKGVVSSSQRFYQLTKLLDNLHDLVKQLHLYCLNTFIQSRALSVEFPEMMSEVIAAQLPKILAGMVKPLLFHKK
Sequence of Nuclear receptor subfamily 1 group I member 2 (Homo sapiens) (O75469 whole entry, looked up): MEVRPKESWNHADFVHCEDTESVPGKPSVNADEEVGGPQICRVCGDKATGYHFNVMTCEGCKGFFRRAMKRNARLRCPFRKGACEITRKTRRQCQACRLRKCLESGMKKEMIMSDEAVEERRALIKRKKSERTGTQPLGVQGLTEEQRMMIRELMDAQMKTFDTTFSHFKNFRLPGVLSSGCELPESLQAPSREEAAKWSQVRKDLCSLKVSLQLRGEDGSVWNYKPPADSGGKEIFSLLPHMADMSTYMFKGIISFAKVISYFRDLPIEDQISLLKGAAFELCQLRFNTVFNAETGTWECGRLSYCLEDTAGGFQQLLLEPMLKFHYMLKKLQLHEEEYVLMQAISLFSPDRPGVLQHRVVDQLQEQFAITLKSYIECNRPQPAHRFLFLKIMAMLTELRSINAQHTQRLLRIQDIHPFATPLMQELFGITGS
Sequence of Thyrotropin-releasing hormone receptor (Homo sapiens) (P34981 whole entry, looked up): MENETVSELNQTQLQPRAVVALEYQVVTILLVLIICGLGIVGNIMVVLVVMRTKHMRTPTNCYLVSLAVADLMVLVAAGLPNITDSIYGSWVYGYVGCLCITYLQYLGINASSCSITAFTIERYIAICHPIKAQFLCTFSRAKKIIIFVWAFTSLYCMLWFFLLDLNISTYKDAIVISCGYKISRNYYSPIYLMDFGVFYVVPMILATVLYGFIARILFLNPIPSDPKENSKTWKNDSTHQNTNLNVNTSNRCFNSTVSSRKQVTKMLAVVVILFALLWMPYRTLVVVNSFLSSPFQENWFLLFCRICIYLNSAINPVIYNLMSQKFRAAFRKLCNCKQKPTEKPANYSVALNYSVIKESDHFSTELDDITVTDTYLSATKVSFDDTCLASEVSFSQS
Sequence of Thyrotropin receptor (Homo sapiens) (P16473 whole entry, looked up): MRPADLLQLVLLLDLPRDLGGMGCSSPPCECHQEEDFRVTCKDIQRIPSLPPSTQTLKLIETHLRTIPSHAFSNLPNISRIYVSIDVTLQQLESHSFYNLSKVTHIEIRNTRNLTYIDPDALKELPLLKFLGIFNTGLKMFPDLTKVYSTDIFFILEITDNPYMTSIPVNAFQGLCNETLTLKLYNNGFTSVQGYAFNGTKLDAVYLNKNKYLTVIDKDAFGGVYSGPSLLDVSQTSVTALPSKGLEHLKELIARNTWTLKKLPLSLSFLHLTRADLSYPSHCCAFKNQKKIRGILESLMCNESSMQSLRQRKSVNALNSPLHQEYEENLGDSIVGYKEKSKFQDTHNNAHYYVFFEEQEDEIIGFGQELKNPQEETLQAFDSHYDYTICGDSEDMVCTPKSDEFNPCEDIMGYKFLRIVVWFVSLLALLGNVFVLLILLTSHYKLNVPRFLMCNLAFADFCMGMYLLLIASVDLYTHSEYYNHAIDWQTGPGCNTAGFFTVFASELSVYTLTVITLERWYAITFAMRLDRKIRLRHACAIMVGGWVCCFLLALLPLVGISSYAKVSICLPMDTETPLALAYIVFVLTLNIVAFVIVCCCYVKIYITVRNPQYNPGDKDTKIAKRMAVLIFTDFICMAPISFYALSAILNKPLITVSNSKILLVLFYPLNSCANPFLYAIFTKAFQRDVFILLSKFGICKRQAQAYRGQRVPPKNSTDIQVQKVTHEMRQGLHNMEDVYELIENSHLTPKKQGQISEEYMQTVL
Sequence of Estrogen receptor (Homo sapiens) (P03372 whole entry, looked up): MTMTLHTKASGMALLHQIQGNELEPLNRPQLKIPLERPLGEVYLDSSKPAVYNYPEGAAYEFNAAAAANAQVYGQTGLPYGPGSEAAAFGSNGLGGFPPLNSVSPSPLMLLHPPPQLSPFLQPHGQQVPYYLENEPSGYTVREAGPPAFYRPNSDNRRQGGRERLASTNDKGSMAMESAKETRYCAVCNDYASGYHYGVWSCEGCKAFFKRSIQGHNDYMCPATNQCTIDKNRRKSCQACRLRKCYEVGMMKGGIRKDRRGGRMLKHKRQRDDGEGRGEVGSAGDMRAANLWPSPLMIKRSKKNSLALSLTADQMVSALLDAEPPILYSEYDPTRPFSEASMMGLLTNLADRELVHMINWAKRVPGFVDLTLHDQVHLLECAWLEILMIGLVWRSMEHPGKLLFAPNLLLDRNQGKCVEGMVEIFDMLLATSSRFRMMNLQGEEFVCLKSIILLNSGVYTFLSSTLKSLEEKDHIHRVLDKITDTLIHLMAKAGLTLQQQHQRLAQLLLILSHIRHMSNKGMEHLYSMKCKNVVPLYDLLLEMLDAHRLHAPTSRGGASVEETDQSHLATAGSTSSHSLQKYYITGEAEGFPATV

C[C@@H]1CC[C@@]2(OC1)O[C@H]1C[C@H]3[C@@H]4CC[C@H]5C[C@@H](O)CC[C@]5(C)[C@H]4CC(=O)[C@]3(C)[C@H]1[C@@H]2C
inactive: activity change, negative = cytotoxicity [1] 3.19% [at 8.39 µM] | activation [2] 0.597% [at 8.39 µM] | cAMP activity change [3] -0.224% [at 8.39 µM] | activity change, negative = inhibition [4] -0.41% [at 8.39 µM] | activity change, negative = cytotoxicity [5] 0.111% [at 8.39 µM] | activation [6] -0.697% [at 8.39 µM] | activity change, negative = inhibition [7] 17.4% [at 8.39 µM] | activity change, negative = cytotoxicity [8] 3.64% [at 8.39 µM] | viability change, negative = cytotoxic [9] -1.38% [at 6.97 µM] | activity change, negative = cytotoxicity [10] -1.03% [at 6.97 µM] | activation [11] -4.07% [at 6.97 µM] | activity, negative = inhibition [12] 1.5% [at 4.65 µM] | activation [13] -0.339% [at 5.23 µM] | activity change, negative = cytotoxicity [14] 11.4% [at 8.39 µM] | caspase activation [15] 0.244% [at 8.39 µM] | activity change, negative = cytotoxicity [16] 2.81% [at 8.39 µM] | caspase-3/7 activation [17] -0.713% [at 8.39 µM] | activity change, negative = cytotoxicity [18] 6.1% [at 8.39 µM] | activation [19] -7.1% [at 8.39 µM]

CC(C)(C)c1ccc(N)cc1
inactive: outcome [1] | Potency [2] | outcome [5] | Potency [6] | Potency [7] | outcome [20] | Potency [8] | outcome [9] | outcome [10] | outcome [11] | outcome [12] | Potency [13] | outcome [14] | outcome [15] | Potency [16] | outcome [17] | outcome [18]
active: Potency [19] 68.6 µM

Cc1ccc2cccnc2c1
inactive: outcome [1] | Potency [2] | outcome [5] | Potency [6] | Potency [7] | Potency [8] | outcome [10] | outcome [11] | outcome [12] | Potency [13] | outcome [14] | outcome [15] | Potency [16] | outcome [17] | outcome [18] | Potency [19]

Cc1cc(=O)oc2cc(O[C@@H]3SC[C@@H](O)[C@H](O)[C@H]3O)ccc12
inactive: outcome [1] | Potency [2] | outcome [4] | outcome [5] | Potency [6] | Potency [7] | outcome [20] | Potency [8] | outcome [9] | outcome [10] | outcome [11] | outcome [14] | outcome [15] | Potency [16] | outcome [17] | outcome [18] | Potency [19]

CO/N=C(\C(=O)O)c1csc(NC(=O)CCl)n1
inactive: outcome [1] | Potency [2] | outcome [5] | Potency [6] | Potency [7] | outcome [20] | Potency [8] | outcome [9] | outcome [10] | outcome [11] | outcome [12] | Potency [13] | outcome [14] | outcome [15] | Potency [16] | outcome [17] | outcome [18] | Potency [19]

Cc1nc2ccc(Cl)cc2[nH]1
inactive: outcome [1] | Potency [2] | outcome [5] | Potency [6] | Potency [7] | outcome [20] | Potency [8] | outcome [9] | outcome [10] | outcome [11] | outcome [12] | outcome [15] | outcome [17]
active: Potency [16] 17.2 µM | Potency [19] 12.2 µM

CC(C)(O)c1ccc(C(C)(C)O)cc1
inactive: outcome [1] | Potency [2] | outcome [4] | outcome [5] | Potency [6] | Potency [7] | outcome [20] | Potency [8] | outcome [9] | outcome [10] | outcome [11] | outcome [14] | outcome [15] | Potency [16] | outcome [17] | outcome [18] | Potency [19]
